From PubChem BioAssay (NCATS)
Records with an inconclusive call do not appear. A call without a number means that no potency is given here. Calls of active or inactive are those of the source. Calls follow the shape of the dose curve; as a rule, active = well fitted inhibition curve with a large enough effect; inconclusive = small, poorly fitted or top-dose-only effect; inactive = no such curve, though single readings can be large or run the other way. Where a SMILES comes first, the peptide text is derived from it. [ ]: non-standard residue; d: D form. ξ: configuration not given here. ξTyr(βOH) = NC(C(=O)O)C(O)c1ccc(O)cc1

How the values were obtained:
[1] = test system: Zika virus NS2B-NS3 protease (unlinked complex); assay: Primary screen GU Rhodamine qHTS for Zika virus inhibitors: Unlinked NS2B-NS3 protease assay (AID 1347159); also: nearly all actives have a fitted effect of over 60% in size
In short: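 Unlinked NS2B/NS3, 25 nM; Rhod110 peptide, 1.5 microM; compounds, up to 114 microM. Reaction run 15 min at RT in 10 mM Tris-HCl pH 8.0, 0.01% Tween 20; kinetic fluorescence change fitted with a 4-parameter Hill model.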

[2] = test system: Zika virus NS2B-NS3 protease (linked construct); assay: Primary screen NINDS Rhodamine qHTS for Zika virus inhibitors (AID 1347160); also: nearly all actives have a fitted effect of over 55% in size
In short: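 Single-chain NS2B-NS3 protease, 25 nM, pH 8.0; compounds preincubated 15 min. Activity: Rhodamine110 release from 1.5 microM substrate over 15 min, room temperature, data fitted to 4-parameter Hill.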

CCNC(=O)C1CC(F)(c2ccc(CN3CCCC3)c(F)c2)C1 (stereo unspecified)
Potency [1]: inactive | Potency [2]: inactive

Nc1ncnc2c1c(COc1cccc(Cl)c1)nn2C1CCOCC1
Potency [1]: inactive | Potency [2]: inactive

N#CC1C(=O)N=C(c2cc(Cl)ccc2O)C=C1c1cc(OCc2ccccc2)cc(OCc2ccccc2)c1 (stereo unspecified)
Potency [1]: inactive | Potency [2]: inactive

CC(C)C(NC(=O)c1ccc(O)cc1)C(=O)N1CCCC1C(=O)Nc1c(O)cccc1C(=O)O (stereo unspecified)
Potency [1]: inactive | Potency [2]: inactive

CC1=C2C(=O)C=C(CO[C@@H]3O[C@H](CO)[C@@H](O)[C@H](O)[C@H]3O)[C@@H]2[C@H]2OC(=O)[C@H](C)[C@@H]2[C@@H](O)C1
Potency [1]: inactive | Potency [2]: inactive

CC1(C)CC2C(O)C3=C(CC(C)(O)C2C1)C(=O)OC3 (stereo unspecified)
Potency [1]: inactive | Potency [2]: inactive

NCCCCN(Cc1nc2ccccc2[nH]1)[C@H]1CCCc2cccnc21
Potency [1]: inactive | Potency [2]: inactive

CC(C)C1NC(=O)CNC(=O)C2CCCN2C(=O)C(Cc2c[nH]c3ccccc23)NC(=O)CNC(=O)C(C(O)c2ccc(O)cc2)NC(=O)CNC1=O (stereo unspecified) (cyclo(G[ξTyr(βOH)]GWPGV); configuration not given here)
Potency [1]: inactive | Potency [2]: inactive
